Source: PubChem BioAssay
Active and inactive are the calls of the source. Unless noted, how the calls were made is not given here.

Key:
[1] = compounds binding Alexa647 anti-His antibody – biochemical, small-molecule microarray, 635 nm fluorescence, artefact control for SMM control protein annotation, primary screen (AID 1128); settings: higher = more signal;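 further: score merges feature fluorescence with signal-to-noise for each printed compound spot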
[2] = test system: Human papillomavirus type 1a E7 protein (residues 1-88); assay: HPV1a E7 small-molecule binders, primary screen, biochemical, small-molecule microarray, residues 1-88, 635 nm (AID 1129); settings: small-molecule microarray binding, fluorescence 635 nm; higher = more signal
[3] = target: Focal adhesion kinase 1 (Homo sapiens) (UniProt Q05397); assay: PTK2 protein binding on printed compound slides – biochemical, small-molecule microarray, 635/667 nm fluorescence, BSA, DTT, primary screen (AID 1130); settings: 635 nm fluorescence, higher = more signal;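 further: composite of spot emission at 667 nm and signal to noise over triplicate slides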
[4] = test system: Fibrinogen (Alexa647-labelled); assay: Alexa647-fibrinogen binding to printed small molecules – biochemical, small-molecule microarray, 635/667 nm fluorescence, artefact control for SMM control-protein annotation, profiling panel (AID 1131); settings: fibrinogen-A647 binding fluorescence, higher = more signal;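 further: z-score merges 667 nm fluorescence with per-spot signal-to-noise over triplicate slides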
[5] = target: Follistatin (Homo sapiens) (UniProt P19883); assay: FST protein binding to printed compounds – biochemical, small-molecule microarray, 635/667 nm fluorescence, primary screen (AID 1132); settings: 635 nm fluorescence, higher = more signal
[6] = target: Fibroblast growth factor 2 (Homo sapiens) (UniProt P09038); assay: basic fibroblast growth factor binding to printed compounds – biochemical, small-molecule microarray, 635/667 nm fluorescence, primary screen (AID 1133); settings: FGF2, fluorescence 635/667, higher = more signal
[7] = JC-1 mitochondrial potential readout, lung cancer cells – cell-based, A549, JC-1 fluorescence, basal, 24 h, 100 nL, profiling panel (AID 1138); settings: higher = more signal;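 further: A549 lung adenocarcinoma cells under basal conditions with no added stimulus; test concentration not given here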
[8] = test system: Lefty1; assay: Lefty1 protein binding to printed compounds – biochemical, small-molecule microarray, 635/667 nm fluorescence, primary screen (AID 1139); settings: fluorescence 635/667, higher = more signal
[9] = test system: wheat germ agglutinin (Triticum aestivum), Alexa647-labelled; assay: Alexa647-WGA lectin binding to printed small molecules – biochemical, small-molecule microarray, 635/667 nm fluorescence, artefact control for SMM control-protein annotation, profiling panel (AID 1140); settings: WGA-A647 binding, 635 nm fluorescence, higher = more signal;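 further: score merges 667 nm feature emission with signal to noise over triplicate slides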
[10] = target: Luciferin 4-monooxygenase (Photinus pyralis) (UniProt P08659); assay: inhibition of purified Photinus pyralis luciferase – biochemical, luminescence, purified enzyme, 2006 set, primary screen (AID 1141); settings: purified firefly luciferase, SteadyGlo luminescence, 30 min; higher = more signal, called active from +8 up or from −8 down;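 further: cell-free assay with purified firefly luciferase at 100 ng per well in PBS; test concentration not given here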
[11] = test system: Wnt5a (protein binding on small-molecule microarray); assay: small molecules binding Wnt5a protein – biophysical, small-molecule microarray, 635/667 nm fluorescence, primary screen (AID 1142); settings: 635 nm fluorescence, higher = more signal;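 further: fluorescence read at 667 nm with signal to noise per printed feature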
[12] = ATP-based viability of Huh7 replicon cells – cell-based, CellTiter-Glo luminescence, basal, 48 h, cytotoxicity control for HCV replication inhibitor project, primary screen (AID 1143); settings: higher = more signal, called active from +8 up or from −8 down;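 further: Huh7 hepatoma cells carrying a hepatitis C replication reporter with no stimulus; test concentration not given here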
[13] = Pseudomonas biofilm growth suppression – PAO1 strain, BacTiter-Glo luminescence, LB-PBS, primary screen (AID 1144); settings: P. aeruginosa PAO1 biofilm, 12 h, higher = more signal
[14] = basal CRE-LacZ reporter activity in PC12 – cell-based, unstimulated, primary screen (AID 1145); settings: no forskolin, luminescence, 4.5 h, higher = more signal, called active from +8 up or from −8 down
[15] = forskolin-driven CRE-LacZ activity in PC12 – cell-based, CRE-LacZ reporter, forskolin-stimulated, primary screen (AID 1146); settings: luminescence, 4.5 h, higher = more signal, called active from +8 up or from −8 down;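 further: PC12 cells with 6xCRE LacZ reporter stimulated by forskolin 10 µM; beta-galactosidase reporter signal reflecting CREB driven transcription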
[16] = target: Streptavidin (Streptomyces avidinii) (UniProt P22629); assay: compounds binding control protein streptavidin – biophysical, small-molecule microarray, 635/667 nm fluorescence, artefact control for SMM compound annotation, primary screen (AID 1147); settings: higher = more signal;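 further: signal reflects streptavidin binding to arrayed compounds as a control protein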
[17] = probe aInhba binding on compound microarray – biochemical, small-molecule microarray, 635/667 nm fluorescence, primary screen (AID 1148); settings: higher = more signal;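 further: score merges 667nm spot fluorescence with signal-to-noise for antibody binding to printed compounds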
[18] = target: Torsin-1A (Homo sapiens) (UniProt O14656); assay: TOR1A wild-type binding on microarray – cell lysate, small-molecule microarray, lysate, 635/667 nm, primary screen (AID 1149); settings: COS7 hTOR1A-WT lysate, 635 nm fluorescence, higher = more signal
[19] = target: Torsin-1A (Homo sapiens) (UniProt O14656); assay: torsin A mutant lysate binding on microarrays – cell lysate, small-molecule microarray, COS7 lysate, 635/667 nm fluorescence, primary screen (AID 1150); settings: COS7 hTOR1A mutant lysate, 635 nm fluorescence, higher = more signal;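 further: score pools 667 nm emission and signal to noise measuring lysate protein binding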
[20] = test system: Sonic hedgehog protein (Shh); assay: Sonic hedgehog microarray binding compounds – biochemical, small-molecule microarray, 635/667 nm fluorescence, primary screen (AID 1151); settings: 635 nm fluorescence, higher = more signal;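 further: Shh protein binding to compounds spotted on small-molecule microarray slides; score combines spot fluorescence intensity with signal-to-noise across triplicate slides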

Chain of Focal adhesion kinase 1 (Homo sapiens) (Q05397 whole entry, looked up): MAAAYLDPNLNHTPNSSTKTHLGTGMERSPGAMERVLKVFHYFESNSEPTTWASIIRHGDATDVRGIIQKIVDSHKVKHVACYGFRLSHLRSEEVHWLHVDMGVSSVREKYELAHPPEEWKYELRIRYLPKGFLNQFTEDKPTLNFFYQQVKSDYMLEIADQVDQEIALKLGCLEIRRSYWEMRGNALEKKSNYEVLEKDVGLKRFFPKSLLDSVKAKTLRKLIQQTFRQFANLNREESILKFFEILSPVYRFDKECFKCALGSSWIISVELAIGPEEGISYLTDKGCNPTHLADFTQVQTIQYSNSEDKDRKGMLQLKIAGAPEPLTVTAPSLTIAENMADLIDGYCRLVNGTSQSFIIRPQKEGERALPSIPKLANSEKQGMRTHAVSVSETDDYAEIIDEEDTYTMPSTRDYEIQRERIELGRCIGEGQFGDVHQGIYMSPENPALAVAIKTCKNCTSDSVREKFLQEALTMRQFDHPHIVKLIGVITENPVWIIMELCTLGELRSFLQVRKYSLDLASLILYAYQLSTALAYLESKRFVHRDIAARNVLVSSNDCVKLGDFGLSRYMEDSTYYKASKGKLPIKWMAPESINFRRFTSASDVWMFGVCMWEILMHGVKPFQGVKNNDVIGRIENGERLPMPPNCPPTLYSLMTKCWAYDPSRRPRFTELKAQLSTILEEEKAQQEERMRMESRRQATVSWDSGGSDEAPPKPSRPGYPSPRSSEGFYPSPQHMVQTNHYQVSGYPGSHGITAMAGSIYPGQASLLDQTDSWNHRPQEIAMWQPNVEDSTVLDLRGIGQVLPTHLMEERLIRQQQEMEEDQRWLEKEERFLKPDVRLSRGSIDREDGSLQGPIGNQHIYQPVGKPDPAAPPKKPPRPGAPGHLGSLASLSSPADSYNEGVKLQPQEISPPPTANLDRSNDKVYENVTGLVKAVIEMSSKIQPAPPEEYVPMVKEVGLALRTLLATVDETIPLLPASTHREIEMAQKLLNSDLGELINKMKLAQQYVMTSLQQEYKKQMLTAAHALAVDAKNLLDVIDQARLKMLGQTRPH
Chain of Follistatin (Homo sapiens) (P19883 whole entry, looked up): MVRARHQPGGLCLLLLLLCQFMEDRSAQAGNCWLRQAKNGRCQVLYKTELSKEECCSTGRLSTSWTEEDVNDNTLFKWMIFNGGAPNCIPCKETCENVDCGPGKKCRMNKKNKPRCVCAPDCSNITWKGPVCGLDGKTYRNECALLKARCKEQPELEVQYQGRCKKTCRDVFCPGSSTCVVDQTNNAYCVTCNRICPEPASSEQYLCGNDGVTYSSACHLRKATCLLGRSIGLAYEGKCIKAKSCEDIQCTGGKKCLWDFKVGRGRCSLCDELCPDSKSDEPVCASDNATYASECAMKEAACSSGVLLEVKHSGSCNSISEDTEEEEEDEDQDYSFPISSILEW
Chain of Fibroblast growth factor 2 (Homo sapiens) (P09038 whole entry, looked up): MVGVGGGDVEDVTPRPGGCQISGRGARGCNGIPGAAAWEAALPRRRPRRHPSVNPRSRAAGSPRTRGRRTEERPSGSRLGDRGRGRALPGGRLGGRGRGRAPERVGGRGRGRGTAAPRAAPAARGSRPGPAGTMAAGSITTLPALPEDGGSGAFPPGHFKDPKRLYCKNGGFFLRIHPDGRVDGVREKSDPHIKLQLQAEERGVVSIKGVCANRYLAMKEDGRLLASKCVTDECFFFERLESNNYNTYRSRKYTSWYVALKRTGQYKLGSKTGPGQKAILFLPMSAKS
Chain of Streptavidin (Streptomyces avidinii) (P22629 whole entry, looked up): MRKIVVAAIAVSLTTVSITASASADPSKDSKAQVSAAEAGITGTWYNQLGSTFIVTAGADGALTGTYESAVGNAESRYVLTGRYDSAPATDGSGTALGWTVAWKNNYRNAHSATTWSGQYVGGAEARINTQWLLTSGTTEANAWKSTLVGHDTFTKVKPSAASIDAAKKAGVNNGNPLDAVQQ
Chain of Torsin-1A (Homo sapiens) (O14656 whole entry, looked up): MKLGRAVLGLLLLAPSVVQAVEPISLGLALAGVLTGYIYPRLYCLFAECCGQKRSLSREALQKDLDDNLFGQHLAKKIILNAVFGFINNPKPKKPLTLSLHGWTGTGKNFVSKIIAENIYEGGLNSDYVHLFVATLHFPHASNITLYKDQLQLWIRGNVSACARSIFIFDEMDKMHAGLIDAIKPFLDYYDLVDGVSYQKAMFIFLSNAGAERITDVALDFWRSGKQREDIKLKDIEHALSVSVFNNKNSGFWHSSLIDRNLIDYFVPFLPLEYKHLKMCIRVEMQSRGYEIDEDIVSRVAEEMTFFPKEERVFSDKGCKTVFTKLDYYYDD
Chain of Luciferin 4-monooxygenase (Photinus pyralis) (P08659 whole entry, looked up): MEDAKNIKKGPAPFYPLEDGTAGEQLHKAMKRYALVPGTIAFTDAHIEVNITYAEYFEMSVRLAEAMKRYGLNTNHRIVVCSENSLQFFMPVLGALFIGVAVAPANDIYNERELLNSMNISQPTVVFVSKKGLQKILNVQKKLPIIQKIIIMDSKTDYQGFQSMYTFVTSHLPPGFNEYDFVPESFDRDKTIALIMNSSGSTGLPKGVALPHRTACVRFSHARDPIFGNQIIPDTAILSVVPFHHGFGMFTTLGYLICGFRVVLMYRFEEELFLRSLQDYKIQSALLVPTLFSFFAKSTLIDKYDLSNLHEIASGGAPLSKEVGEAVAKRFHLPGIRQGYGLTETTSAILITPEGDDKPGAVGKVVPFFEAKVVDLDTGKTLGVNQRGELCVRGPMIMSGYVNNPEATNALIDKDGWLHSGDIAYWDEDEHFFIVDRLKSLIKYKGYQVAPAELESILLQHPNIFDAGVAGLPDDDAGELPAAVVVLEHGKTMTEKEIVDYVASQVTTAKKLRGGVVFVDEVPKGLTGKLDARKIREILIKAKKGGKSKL

SMILES	composite z-score [1]	composite z-score [2]	composite z-score [3]	composite z-score [4]	composite z-score [5]	composite z-score [6]	z-score [7]	composite z-score [8]	composite z-score [9]	z-score [10]	composite z-score [11]	z-score [12]	z-score [13]	z-score [14]	z-score [15]	composite z-score [16]	composite z-score [17]	composite z-score [18]	composite z-score [19]	composite z-score [20]
COc1ccccc1CN1C(=O)c2ccccc2[C@@]2(Cc3ccccc3N(C(C)C)C2=O)[C@@H]1c1ccc(CO)cc1	-0.166	-0.263	-0.0604	-0.586	-0.13	-0.609	0.427	-0.404	0.57	-1.08 (inactive)	-0.458	-1.84 (inactive)	-0.205 (inactive)	-0.179 (inactive)	-0.335 (inactive)	-0.213	-0.0695	-1.25	0.373	-0.147
C[C@@H]1C=CCC(=O)OC[C@H](C)C(=O)OC[C@H]2O[C@H]1C=C[C@H]2O	-0.31	-0.307	-0.174	0.303	0.208	0.577	0.328	0.781	0.59	-1.1 (inactive)	0.263	0.196 (inactive)	-0.0585 (inactive)	-0.2 (inactive)	0.165 (inactive)	-0.392	-0.105	-0.0292	0.188	1.09
CCOC(=O)CCN1C(=O)[C@H]2[C@H]3[C@H](O)[C@H](O)CC(=NNC(=O)OCc4ccc(OC)cc4)[C@@H]3CC[C@H]2C1=O	-0.0498	0.842	0.215	0.367	0.541	0.474	0.385	0.833	0.985	0.666 (inactive)	-0.109	-0.284 (inactive)	0.5 (inactive)	0.957 (inactive)	-0.254 (inactive)	0.922	-0.195	-0.0239	0.0335	0.741
CC(C)=NOCc1ccc(-c2cc(-c3ccccc3)no2)cc1	0.0906	0.272	0.0171	0.108	0.0806	0.437	-0.405	0.003	-0.477	0.534 (inactive)	0.102	0.517 (inactive)	1.5 (inactive)	-0.797 (inactive)	0.275 (inactive)	0.06	-0.23	0.299	-0.223	0.253
C[C@@H]1C=CCC(=O)OC[C@H](C)C(=O)N[C@@H](C)C(=O)OC1	-0.181	-0.479	1.32	-0.096	0.302	1.09	-0.944	0.921	-0.323	1.04 (inactive)	0.268	-0.568 (inactive)	-0.298 (inactive)	-0.887 (inactive)	-0.24 (inactive)	0.34	-0.0044	1.51	0.527	1.3
